Results with a measured potency or affinity are listed apart. The source made the active and inactive calls.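 The calls were made as follows: active = cell killing with a fitted half-effect concentration at or below twice the top valid dose; inconclusive = flat curve with 30 to 70 percent drop, or poor fit; inactive = the rest.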
assay: viability loss in HEK293T kidney cells – cell-based, ATP luminescence, cherry-pick, set 6, cytotoxicity control, dose response (AID 1053126); conditions: CellTiter-Glo ATP luminescence, 72 h; series mostly up to 26 µM

Structure (SMILES) | outcome
COc1cc(C(c2c(C(=O)O)[nH]c3ccccc23)c2c(C(=O)O)[nH]c3ccccc23)ccc1OCc1ccccc1 | inactive
O=c1oc2cc(O)ccc2cc1S(=O)(=O)c1ccccc1 | inactive
CC(=O)Oc1ccc2cc(-c3nc4ccccc4n3C)c(=O)oc2c1 | inactive
O=C(O)C1=CC[C@@H](c2ccc(Cl)cc2)N(S(=O)(=O)c2ccc(Cl)cc2)[C@H]1c1ccc(F)cc1 | inactive
COc1ccc(Br)c(Cn2c(C)c(C(=O)NCc3ccc4c(c3)OCCO4)sc2=O)c1 | inactive
[O-]/[N+](=C/c1ccccc1)c1ccccc1 | inactive
COc1ccc(S(=O)(=O)Cc2ccc(C(=O)N3CCN(Cc4ccccc4)CC3)o2)cc1 | inactive
Cc1cccn2c(=O)c3cc(C#N)c(=NC(=O)c4cccs4)n(CC(C)C)c3nc12 | inactive
CC1CC(C)CN(CCCNC(=O)CCC(=O)N2CC(C)Oc3ccccc32)C1 (stereo not drawn) | inactive
Cc1c(C=O)c2ccccn2c1C(=O)c1cccs1 | inactive
C[C@H](NC(=O)c1nc[nH]c1C(=O)N[C@@H](Cc1ccccc1)C(=O)OC(C)(C)C)C(=O)OCc1ccccc1 | inactive
CCOC(=O)c1cc2c(=O)n3ccccc3nc2n(C(C)C)c1=NC(=O)c1ccco1 | inactive
CNNC(=S)NC1CC2CC1C1C=CCC21 (stereo not drawn) | inactive
CN1CCN(c2nc3ccccn3c(=O)c2/C=C(\C#N)S(=O)(=O)c2ccccc2)CC1 | inactive
C=Cc1ccc(Cn2c(C)c(C(=O)NCc3cccc(C)c3)sc2=O)cc1 | inactive
CCC(Sc1nc(N)c(NC(=O)c2ccc(OC)cc2)c(=O)[nH]1)C(=O)O (stereo not drawn) | inactive
O=C(c1cccc(Cl)c1)N1CCC(=O)N(C(COCc2ccccc2)Cc2ccccc2)CC1 (stereo not drawn) | inactive
Cc1nc(CCNC(=O)Cc2ccc(Cl)cc2)cs1 | inactive
COCCNC(=S)N/N=C/c1ccc(-c2ccc([N+](=O)[O-])cc2)o1 | inactive

Structure (SMILES) | outcome
CSc1ccc(Cn2c(C)c(C(=O)NCc3cccc(Cl)c3)sc2=O)cc1 | inactive
Cc1c(C(=O)NCc2cccc([N+](=O)[O-])c2)sc(=O)n1Cc1cccc(F)c1 | inactive
C=CCc1c(O)c(CC)cc2c(C)cc(=O)oc12 | inactive
O=c1[nH]c(Nc2ccccc2Cl)cc2ccccc12 | inactive
O=C(O)c1ccc(N2N=C(c3ccccc3)CC2c2ccccc2)cc1 (stereo not drawn) | inactive
COc1ccc(C2C3=C(CCCC3=O)N(CC(=O)O)C3=C2C(=O)CCC3)cc1Cl | inactive
O=C(O)c1cccc(NC(=O)c2cn(-c3ccccc3)nc2-c2cccc(Br)c2)c1 | inactive
COc1ccccc1NS(=O)(=O)c1cc(NC(=O)CCNC(C)=O)ccc1C | inactive
CC1(C)CC(=O)C2=C(C1)OC(N)=C(C#N)[C@@H]2c1ccccc1[N+](=O)[O-] | inactive
CCOC(=O)c1cc2c(=O)n3ccccc3nc2n(CCCOC)c1=NC(=O)c1ccncc1 | inactive
O=c1c2ccccc2n(CC(O)CN2CCCCC2)c2ccccc12 (stereo not drawn) | inactive
Cc1cc(-n2c(=O)c(C#N)cc3c(=O)n4ccccc4nc32)no1 | inactive
CCN(c1ccccc1)S(=O)(=O)c1ccc(OC)c(NC(=O)CN(C)C)c1 | inactive
CCc1cccc(OC2OC(CO)C(O)C(O)C2NC(C)=O)c1 (stereo not drawn) | inactive
O=C(NCc1nnnn1-c1ccc(Cl)cc1)C1CC(=O)N(c2ccc(F)cc2)C1 (stereo not drawn) | inactive
N#C/C(=C\c1ccc(N2CCOCC2)o1)C(=O)NCCc1ccccc1 | inactive
O=C1c2ccccc2S(=O)(=O)c2cc(N3CCC(C(=O)N4CCCCC4)CC3)ccc21 | inactive
COc1cc(C2C3=C(CC(C)(C)CC3=O)N(C)C3=C2C(=O)CC(C)(C)C3)cc(Br)c1O | inactive
CCOC(=O)C(NC(=O)c1ccccc1)(OCC1(CC)COC1)C(F)(F)F (stereo not drawn) | inactive
